# Measurements from publication PMC7862700, “An all-to-all approach to the identification of sequence-specific readers for epigenetic DNA modifications on cytosine”.
# What was measured:
# Experiment in all cases: DAPPL (digital affinity profiling via proximity ligation, sequencing); 10 mM Tris-HCl pH 7.5, 50 mM NaCl, 1 mM DTT, 4% glycerol, room temperature, 30 min; GST-TFs on glutathione beads, 16-mer random dsDNA library, 0.1% formaldehyde crosslink after washing; high values mean tight binding
# FLI1 = molecular target: T1, FLI1 (Homo sapiens, UniProt Q01543 1-452); settings: protein: recombinant; tags: N-terminal GST; dsDNA, one strand shown
# T1 sequence: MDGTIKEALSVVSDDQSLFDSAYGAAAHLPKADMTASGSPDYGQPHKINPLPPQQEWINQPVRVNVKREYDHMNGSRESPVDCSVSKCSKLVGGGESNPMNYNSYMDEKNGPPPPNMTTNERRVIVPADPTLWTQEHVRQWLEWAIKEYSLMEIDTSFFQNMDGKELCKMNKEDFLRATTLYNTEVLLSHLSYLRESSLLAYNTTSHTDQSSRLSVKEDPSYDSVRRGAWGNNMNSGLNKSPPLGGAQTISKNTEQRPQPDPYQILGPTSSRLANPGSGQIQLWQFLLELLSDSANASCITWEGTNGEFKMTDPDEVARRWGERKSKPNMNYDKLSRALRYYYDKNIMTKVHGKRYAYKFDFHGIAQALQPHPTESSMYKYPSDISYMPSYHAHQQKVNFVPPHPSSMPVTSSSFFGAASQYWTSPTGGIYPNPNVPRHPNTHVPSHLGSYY
# Outline: (§1)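 Binding signal is given per hexamer as its read frequency for a factor divided by its frequency in the tag-only sample. GST-fused human transcription factors were expressed in yeast, captured on glutathione beads, barcoded with DNA and pooled with that sample, then incubated with 200 nmole of a 16-mer random double-stranded DNA library in Tris/NaCl/DTT/glycerol buffer for 30 min at room temperature. The pools were then washed, crosslinked, proximity-ligated, amplified by PCR and sequenced on an Illumina NextSeq500.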
# ELK1 = molecular target: T2, ELK1 (Homo sapiens, UniProt P19419 1-428); settings: protein: recombinant; tags: N-terminal GST; dsDNA, one strand shown
# T2 sequence: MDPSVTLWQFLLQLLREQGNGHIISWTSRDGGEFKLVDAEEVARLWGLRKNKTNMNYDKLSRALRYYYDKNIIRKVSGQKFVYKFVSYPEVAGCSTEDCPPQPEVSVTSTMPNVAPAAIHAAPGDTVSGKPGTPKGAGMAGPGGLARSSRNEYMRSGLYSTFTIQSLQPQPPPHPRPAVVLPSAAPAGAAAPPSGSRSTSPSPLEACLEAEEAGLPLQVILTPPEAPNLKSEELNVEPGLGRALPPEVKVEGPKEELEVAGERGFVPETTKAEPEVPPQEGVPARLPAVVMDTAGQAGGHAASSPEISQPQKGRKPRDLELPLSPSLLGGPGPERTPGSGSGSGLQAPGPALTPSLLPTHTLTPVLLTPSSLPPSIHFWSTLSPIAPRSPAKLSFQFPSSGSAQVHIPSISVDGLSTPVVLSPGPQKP
# Outline: as §1
# GABPA = molecular target: T3, GABPA (Homo sapiens, UniProt Q06546 1-454); settings: protein: recombinant; tags: N-terminal GST; dsDNA, one strand shown
# T3 sequence: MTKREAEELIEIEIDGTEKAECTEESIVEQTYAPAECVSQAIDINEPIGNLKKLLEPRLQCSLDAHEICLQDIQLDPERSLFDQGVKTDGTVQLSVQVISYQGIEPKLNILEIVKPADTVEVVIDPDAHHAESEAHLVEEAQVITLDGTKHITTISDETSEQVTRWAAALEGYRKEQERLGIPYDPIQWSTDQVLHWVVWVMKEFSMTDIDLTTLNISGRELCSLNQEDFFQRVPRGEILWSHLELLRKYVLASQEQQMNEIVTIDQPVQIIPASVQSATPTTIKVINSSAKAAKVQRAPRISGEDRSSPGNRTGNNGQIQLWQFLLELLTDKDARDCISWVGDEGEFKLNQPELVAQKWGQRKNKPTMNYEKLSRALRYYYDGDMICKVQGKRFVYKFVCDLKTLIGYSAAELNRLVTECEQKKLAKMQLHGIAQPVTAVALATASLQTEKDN
# Outline: as §1
# ERG = molecular target: T4, ERG (Homo sapiens, UniProt P11308 1-479); settings: protein: recombinant; tags: N-terminal GST; dsDNA, one strand shown
# T4 sequence: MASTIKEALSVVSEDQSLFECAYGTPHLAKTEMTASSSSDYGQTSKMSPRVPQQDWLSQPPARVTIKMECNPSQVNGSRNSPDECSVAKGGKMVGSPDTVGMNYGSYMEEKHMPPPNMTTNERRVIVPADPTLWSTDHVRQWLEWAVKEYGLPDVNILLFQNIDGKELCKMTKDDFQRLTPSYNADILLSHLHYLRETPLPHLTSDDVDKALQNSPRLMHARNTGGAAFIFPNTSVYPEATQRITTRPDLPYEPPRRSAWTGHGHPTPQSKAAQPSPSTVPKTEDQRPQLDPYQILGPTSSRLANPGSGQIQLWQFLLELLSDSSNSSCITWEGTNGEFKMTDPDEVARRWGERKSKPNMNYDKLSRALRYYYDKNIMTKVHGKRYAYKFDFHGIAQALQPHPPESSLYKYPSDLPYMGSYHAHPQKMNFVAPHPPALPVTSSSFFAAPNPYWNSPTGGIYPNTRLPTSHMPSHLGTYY
# Outline: as §1
# ELF1 = ELF1 (Homo sapiens, UniProt P32519 1-619); settings: protein: recombinant; tags: N-terminal GST; dsDNA, one strand shown
# Outline: as §1
# EHF = molecular target: T5, EHF (Homo sapiens, UniProt Q9NZC4 1-300); settings: protein: recombinant; tags: N-terminal GST; dsDNA, one strand shown
# T5 sequence: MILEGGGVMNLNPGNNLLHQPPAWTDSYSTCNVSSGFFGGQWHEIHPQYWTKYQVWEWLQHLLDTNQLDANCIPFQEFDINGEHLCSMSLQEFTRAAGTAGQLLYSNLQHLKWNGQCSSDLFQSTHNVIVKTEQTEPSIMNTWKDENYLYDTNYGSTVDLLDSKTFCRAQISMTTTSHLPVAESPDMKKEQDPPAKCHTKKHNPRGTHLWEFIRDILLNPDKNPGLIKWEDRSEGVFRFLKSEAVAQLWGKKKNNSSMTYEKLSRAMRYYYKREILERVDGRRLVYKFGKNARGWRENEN
# Outline: as §1
# SPI1 = SPI1 (Homo sapiens, UniProt P17947 1-270); settings: protein: recombinant; tags: N-terminal GST; dsDNA, one strand shown
# Outline: as §1
# SPIB = SPIB (Homo sapiens, UniProt Q01892 1-262); settings: protein: recombinant; tags: N-terminal GST; dsDNA, one strand shown
# Outline: as §1
# ELK3 = molecular target: T6, ELK3 (Homo sapiens, UniProt P41970 1-407); settings: protein: recombinant; tags: N-terminal GST; dsDNA, one strand shown
# T6 sequence: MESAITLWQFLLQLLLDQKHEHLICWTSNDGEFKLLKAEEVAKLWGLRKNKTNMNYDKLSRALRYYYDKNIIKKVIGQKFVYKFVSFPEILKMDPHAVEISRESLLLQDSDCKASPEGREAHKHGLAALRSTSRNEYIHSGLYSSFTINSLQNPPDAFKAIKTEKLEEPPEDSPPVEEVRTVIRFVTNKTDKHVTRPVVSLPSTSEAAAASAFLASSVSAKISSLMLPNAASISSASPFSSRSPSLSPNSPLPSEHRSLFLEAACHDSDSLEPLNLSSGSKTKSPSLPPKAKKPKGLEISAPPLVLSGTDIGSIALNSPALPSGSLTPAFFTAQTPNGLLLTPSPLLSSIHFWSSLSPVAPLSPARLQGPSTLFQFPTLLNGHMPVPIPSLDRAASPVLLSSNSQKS
# Outline: as §1
# FEV = molecular target: T7, FEV (Homo sapiens, UniProt Q99581 1-238); settings: protein: recombinant; tags: N-terminal GST; dsDNA, one strand shown
# T7 sequence: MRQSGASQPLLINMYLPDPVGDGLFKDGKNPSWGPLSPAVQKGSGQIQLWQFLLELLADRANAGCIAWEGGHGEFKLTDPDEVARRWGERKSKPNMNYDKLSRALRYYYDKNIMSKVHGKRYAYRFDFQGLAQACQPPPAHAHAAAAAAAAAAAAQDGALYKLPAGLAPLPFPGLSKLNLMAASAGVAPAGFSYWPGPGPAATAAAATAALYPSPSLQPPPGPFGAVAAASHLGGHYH
# Outline: as §1
# ETV5 = ETV5 (Homo sapiens, UniProt P41161 1-510); settings: protein: recombinant; tags: N-terminal GST; dsDNA, one strand shown
# Outline: as §1
# HSF1 = HSF1 (Homo sapiens, UniProt Q00613 1-529); settings: protein: recombinant; tags: N-terminal GST; chain copies: 3; dsDNA, one strand shown
# Outline: as §1
# SPIC = molecular target: T8, SPIC (Homo sapiens, UniProt Q8N5J4 1-248); settings: protein: recombinant; tags: N-terminal GST; dsDNA, one strand shown
# T8 sequence: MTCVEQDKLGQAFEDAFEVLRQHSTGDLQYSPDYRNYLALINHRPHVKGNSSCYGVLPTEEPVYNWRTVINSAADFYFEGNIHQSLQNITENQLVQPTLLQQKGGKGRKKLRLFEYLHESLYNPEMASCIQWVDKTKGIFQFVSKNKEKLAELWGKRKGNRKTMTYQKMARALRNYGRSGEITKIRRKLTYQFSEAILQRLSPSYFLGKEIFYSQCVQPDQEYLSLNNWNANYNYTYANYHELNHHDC
# Outline: as §1
# ELF4 = ELF4 (Homo sapiens, UniProt Q99607 1-663); settings: protein: recombinant; tags: N-terminal GST; dsDNA, one strand shown
# Outline: as §1
# ELK4 = molecular target: T9, ELK4 (Homo sapiens, UniProt P28324-2 1-405); settings: protein: recombinant; tags: N-terminal GST; dsDNA, one strand shown
# T9 sequence: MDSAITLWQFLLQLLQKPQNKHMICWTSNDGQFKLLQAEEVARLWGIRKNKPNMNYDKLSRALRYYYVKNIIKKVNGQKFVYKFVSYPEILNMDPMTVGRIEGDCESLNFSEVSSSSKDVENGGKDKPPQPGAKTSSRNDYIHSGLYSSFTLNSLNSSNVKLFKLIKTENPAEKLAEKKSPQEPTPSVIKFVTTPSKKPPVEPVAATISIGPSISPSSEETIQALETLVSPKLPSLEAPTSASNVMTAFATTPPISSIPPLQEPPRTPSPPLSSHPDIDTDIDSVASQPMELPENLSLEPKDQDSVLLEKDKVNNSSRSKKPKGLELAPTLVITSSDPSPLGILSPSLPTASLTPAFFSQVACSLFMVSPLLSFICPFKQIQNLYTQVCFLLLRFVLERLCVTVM
# Outline: as §1
# ETV2 = molecular target: T10, ETV2 (Homo sapiens, UniProt O00321 1-342); settings: protein: recombinant; tags: N-terminal GST; dsDNA, one strand shown
# T10 sequence: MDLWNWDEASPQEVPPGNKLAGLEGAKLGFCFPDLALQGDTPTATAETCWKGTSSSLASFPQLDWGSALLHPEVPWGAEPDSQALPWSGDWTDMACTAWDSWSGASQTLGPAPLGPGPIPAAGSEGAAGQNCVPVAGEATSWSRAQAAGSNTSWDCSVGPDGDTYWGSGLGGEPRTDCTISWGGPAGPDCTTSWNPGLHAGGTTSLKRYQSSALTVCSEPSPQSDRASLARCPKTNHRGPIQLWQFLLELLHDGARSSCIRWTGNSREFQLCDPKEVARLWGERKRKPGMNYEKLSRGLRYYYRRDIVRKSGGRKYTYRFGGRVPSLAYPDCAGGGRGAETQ
# Outline: as §1
# ELF3 = molecular target: T11, ELF3 (Homo sapiens, UniProt P78545 1-371); settings: protein: recombinant; tags: N-terminal GST; dsDNA, one strand shown
# T11 sequence: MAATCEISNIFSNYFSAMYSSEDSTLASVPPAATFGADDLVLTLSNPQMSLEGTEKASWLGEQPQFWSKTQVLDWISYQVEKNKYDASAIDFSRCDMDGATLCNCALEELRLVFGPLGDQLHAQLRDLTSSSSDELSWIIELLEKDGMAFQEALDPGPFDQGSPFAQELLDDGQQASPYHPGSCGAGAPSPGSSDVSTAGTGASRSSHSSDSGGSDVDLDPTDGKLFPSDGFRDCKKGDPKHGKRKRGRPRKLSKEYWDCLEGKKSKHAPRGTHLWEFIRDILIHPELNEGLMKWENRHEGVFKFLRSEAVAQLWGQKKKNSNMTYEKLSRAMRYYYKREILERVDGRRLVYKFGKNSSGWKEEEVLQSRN
# Outline: as §1
# CRX = CRX (Homo sapiens, UniProt O43186 1-299); settings: protein: recombinant; tags: N-terminal GST; dsDNA, one strand shown
# Outline: as §1
# ETV1 = ETV1 (Homo sapiens, UniProt P50549 1-477); settings: protein: recombinant; tags: N-terminal GST; dsDNA, one strand shown
# Outline: as §1
# Sequence of CRX (O43186 whole entry): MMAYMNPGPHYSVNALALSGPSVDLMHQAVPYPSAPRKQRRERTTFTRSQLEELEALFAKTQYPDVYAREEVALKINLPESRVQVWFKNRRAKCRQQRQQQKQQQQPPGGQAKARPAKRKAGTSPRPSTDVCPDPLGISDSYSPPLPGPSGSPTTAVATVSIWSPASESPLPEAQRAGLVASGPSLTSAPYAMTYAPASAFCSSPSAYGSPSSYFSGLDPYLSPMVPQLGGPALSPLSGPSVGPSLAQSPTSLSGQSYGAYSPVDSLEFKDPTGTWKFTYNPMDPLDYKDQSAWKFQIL
# Sequence of ELF1 (P32519 whole entry): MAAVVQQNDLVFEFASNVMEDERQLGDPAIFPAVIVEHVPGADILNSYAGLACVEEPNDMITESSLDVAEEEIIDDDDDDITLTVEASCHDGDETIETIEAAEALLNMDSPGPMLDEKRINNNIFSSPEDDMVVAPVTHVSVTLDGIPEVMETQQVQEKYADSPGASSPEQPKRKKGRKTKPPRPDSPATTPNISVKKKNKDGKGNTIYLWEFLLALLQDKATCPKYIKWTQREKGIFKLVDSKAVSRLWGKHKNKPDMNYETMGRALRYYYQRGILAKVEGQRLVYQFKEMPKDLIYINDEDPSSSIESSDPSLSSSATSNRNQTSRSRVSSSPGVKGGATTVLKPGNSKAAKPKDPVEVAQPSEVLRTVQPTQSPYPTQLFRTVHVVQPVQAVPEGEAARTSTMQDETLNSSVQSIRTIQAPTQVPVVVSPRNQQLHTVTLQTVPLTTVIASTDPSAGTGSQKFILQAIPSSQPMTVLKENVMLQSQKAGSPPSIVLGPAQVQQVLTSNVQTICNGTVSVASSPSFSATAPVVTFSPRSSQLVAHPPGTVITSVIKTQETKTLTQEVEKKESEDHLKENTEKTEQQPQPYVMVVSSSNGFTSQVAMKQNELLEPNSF
# Sequence of ETV5 (P41161 whole entry): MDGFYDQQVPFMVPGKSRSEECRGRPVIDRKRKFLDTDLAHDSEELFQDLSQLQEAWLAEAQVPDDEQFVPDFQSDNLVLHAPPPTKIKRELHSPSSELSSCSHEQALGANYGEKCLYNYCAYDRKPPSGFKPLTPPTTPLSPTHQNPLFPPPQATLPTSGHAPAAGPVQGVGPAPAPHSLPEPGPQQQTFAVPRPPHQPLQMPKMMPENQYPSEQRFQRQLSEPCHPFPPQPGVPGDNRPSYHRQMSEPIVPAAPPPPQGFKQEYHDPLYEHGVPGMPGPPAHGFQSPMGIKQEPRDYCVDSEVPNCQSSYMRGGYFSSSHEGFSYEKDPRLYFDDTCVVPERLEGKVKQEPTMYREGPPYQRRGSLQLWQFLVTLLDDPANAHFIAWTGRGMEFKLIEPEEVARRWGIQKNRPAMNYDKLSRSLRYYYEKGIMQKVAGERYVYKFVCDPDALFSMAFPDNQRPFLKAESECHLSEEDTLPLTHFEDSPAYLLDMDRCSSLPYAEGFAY
# Sequence of HSF1 (Q00613 whole entry): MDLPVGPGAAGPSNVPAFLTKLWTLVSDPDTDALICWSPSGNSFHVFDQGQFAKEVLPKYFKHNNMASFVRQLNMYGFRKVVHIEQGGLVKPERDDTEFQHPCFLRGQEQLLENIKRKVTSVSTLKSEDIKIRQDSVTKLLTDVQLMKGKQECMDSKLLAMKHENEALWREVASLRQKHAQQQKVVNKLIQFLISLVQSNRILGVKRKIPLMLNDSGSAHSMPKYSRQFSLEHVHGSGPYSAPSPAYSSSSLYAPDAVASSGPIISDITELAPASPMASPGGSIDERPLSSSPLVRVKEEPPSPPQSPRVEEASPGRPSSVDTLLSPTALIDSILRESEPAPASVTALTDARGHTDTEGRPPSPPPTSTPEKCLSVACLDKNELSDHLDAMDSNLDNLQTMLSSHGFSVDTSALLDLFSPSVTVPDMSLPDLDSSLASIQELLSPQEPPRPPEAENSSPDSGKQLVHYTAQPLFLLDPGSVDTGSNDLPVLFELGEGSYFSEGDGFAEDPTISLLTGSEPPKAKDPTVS
# Sequence of ELF4 (Q99607 whole entry): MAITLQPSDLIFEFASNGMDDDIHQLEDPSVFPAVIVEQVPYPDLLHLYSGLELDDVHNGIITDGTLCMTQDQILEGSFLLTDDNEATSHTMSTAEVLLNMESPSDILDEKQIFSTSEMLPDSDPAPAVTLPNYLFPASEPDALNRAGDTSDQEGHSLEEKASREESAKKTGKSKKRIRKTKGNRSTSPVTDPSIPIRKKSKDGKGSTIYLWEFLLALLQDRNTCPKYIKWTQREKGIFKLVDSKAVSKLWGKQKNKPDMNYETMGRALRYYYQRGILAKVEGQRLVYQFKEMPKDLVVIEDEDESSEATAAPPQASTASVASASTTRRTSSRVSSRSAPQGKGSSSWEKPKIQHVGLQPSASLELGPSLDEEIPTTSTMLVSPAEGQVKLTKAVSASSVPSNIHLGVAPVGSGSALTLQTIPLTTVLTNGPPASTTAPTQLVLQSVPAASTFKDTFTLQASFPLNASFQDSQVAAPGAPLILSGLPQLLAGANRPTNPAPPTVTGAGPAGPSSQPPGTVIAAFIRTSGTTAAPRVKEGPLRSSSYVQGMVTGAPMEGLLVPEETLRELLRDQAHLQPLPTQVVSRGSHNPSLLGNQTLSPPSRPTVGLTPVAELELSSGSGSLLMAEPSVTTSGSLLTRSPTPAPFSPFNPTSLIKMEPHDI
# Sequence of ETV1 (P50549 whole entry): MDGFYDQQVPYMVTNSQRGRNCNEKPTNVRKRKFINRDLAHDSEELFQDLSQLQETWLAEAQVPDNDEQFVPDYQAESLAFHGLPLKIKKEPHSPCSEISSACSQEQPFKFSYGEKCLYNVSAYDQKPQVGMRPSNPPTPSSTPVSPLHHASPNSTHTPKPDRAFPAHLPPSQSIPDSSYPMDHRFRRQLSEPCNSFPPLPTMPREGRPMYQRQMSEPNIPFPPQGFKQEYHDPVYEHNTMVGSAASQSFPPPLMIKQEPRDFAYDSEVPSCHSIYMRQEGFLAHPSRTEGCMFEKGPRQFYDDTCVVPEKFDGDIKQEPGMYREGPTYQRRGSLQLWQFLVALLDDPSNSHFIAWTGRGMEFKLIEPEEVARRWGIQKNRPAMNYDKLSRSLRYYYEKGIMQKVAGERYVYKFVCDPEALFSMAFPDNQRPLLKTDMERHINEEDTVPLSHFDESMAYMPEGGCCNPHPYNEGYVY
# Sequence of SPIB (Q01892 whole entry): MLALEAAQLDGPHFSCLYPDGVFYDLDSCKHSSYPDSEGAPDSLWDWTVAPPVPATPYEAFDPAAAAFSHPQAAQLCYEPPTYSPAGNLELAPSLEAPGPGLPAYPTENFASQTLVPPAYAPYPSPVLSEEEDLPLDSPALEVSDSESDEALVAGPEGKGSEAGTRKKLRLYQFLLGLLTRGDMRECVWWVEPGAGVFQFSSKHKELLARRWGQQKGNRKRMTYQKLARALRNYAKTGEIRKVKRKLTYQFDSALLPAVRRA
sequence,measurement,setting,value
GGTCTC,binding signal,FLI1,"2.92 fold enrichment (6-mer frequency, TF over GST control)"
same,binding signal,ELK1,"2.66 fold enrichment (6-mer frequency, TF over GST control)"
same,binding signal,GABPA,"2.5 fold enrichment (6-mer frequency, TF over GST control)"
same,binding signal,ERG,"2.46 fold enrichment (6-mer frequency, TF over GST control)"
same,binding signal,ELF1,"2.74 fold enrichment (6-mer frequency, TF over GST control)"
same,binding signal,EHF,"2.55 fold enrichment (6-mer frequency, TF over GST control)"
same,binding signal,SPI1,"2.89 fold enrichment (6-mer frequency, TF over GST control)"
same,binding signal,SPIB,"2.59 fold enrichment (6-mer frequency, TF over GST control)"
same,binding signal,ELK3,"2.2 fold enrichment (6-mer frequency, TF over GST control)"
same,binding signal,FEV,"2.46 fold enrichment (6-mer frequency, TF over GST control)"
same,binding signal,ETV5,"2.46 fold enrichment (6-mer frequency, TF over GST control)"
same,binding signal,HSF1,"1.44 fold enrichment (6-mer frequency, TF over GST control)"
same,binding signal,SPIC,"2.4 fold enrichment (6-mer frequency, TF over GST control)"
same,binding signal,ELF4,"2.51 fold enrichment (6-mer frequency, TF over GST control)"
same,binding signal,ELK4,"2.64 fold enrichment (6-mer frequency, TF over GST control)"
same,binding signal,ETV2,"2.18 fold enrichment (6-mer frequency, TF over GST control)"
same,binding signal,ELF3,"2.29 fold enrichment (6-mer frequency, TF over GST control)"
same,binding signal,CRX,"1.48 fold enrichment (6-mer frequency, TF over GST control)"
same,binding signal,ETV1,"2.58 fold enrichment (6-mer frequency, TF over GST control)"
